DT40 TDP1 no CPT: qHTS for Inhibitors of human tyrosyl-DNA phosphodiesterase 1 (TDP1): qHTS in cells in absence of CPT; 15% of 420,000 active; AID 686978, 2013; Potency, µM (series often up to 46.2 µM), actives largely listed as inhibitors; DT40 Tdp1-/- hTDP1 cells, no CPT, ATP luminescence, 48 h; note: nearly all actives have a fitted effect of over 55% in size
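Luminescent ATP content (CellTiter-Glo) served as the growth readout. Knockout chicken DT40 cells expressing human TDP1 were exposed to compounds without camptothecin for a minimum 48 hr at 37 °C.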
TDP1 cell CPT: growth inhibition of DT40 Tdp1-/-;hTDP1 cells with camptothecin (screen for TDP1 inhibitors); 12% of 420,000 active; Potency, µM (titrated, usually from 46.2 µM), hits mostly inhibitors; chicken DT40 Tdp1-/-;hTDP1 cells + 20 nM CPT, ATP luminescence, 48 h; AID 686979; note: nearly all actives have a fitted effect of over 55% in size
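Chicken DT40 Tdp1-/- cells complemented with human TDP1, 400 cells/well, exposed to compounds plus 20 nM camptothecin for at least 48 h at 37 C; viability read as ATP content by CellTiter-Glo luminescence.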
ClpP mod: qHTS Assay for Activators of ClpP; purified B. subtilis ClpP, FRET peptide cleavage, 20 min; AID 651965, 2013; 1.9% of 340,000 active; Potency, µM (series often up to 57.5 µM); active = well fitted falling curve with a large enough effect; inconclusive = small, poorly fitted or top-dose-only effect; inactive = no such curve, though single readings can be large or run the other way; note: the source files actives as falling curves though it sought activators and does not explain the sign; nearly all actives have a fitted effect of over 65% in size
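ClpP 10 microg/mL final, pH 8 Tris/KCl buffer with BSA, glycerol, Tween-20; compound pinned in; FRET-FV substrate; RT 20 min; Ex320/Em430; ΔFRET vs ADEP 5.8 microM, DMSO, no enzyme.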
D3 antag: blocks the human D3 dopamine receptor; P35462; 2.5% of 360,000 active; D3R cells, DiscoveRx beta-arrestin luminescence, antagonist mode; hits give low values; max response, negative = inhibition, %; AID 652054; in the data active = max response below about -50%; inconclusive = no clear call, values can overlap the other calls
Target sequence (P35462 whole entry, looked up): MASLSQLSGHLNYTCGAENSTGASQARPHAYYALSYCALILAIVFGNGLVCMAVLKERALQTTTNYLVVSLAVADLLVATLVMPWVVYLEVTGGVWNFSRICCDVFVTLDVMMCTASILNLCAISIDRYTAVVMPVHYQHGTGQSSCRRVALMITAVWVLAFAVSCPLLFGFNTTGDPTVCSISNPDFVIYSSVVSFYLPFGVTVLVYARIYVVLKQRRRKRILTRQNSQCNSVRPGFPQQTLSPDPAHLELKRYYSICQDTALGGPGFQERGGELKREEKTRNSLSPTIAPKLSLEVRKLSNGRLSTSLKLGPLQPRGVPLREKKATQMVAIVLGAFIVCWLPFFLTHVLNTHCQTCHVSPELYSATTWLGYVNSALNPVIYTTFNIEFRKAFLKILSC
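Cells plated overnight at 1500 cells/well, then exposed to library compounds with dopamine controls for 90 minutes at 37 degrees C. DiscoveRx reagent added for 30–60 minutes at room temperature; luminescence read, quantitative HTS format.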
DRD3 agonist: agonists of human D3 dopamine receptor; 0.58% of 410,000 active; P35462; D3R DiscoveRx beta-arrestin cells, luminescence, 90 min; AID 652048; max activation, %; in the data active = max activation above about 30%
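Agonist-mode cell screen: cells plated at 1500/well and incubated overnight at 37 °C, then exposed to library compounds for 90 min at 37 °C. Detection reagent was added for 30–60 min at room temperature, and luminescence was read.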
IL1B secr inh: inhibitors of inflammasome signaling (IL-1 beta secretion); THP-1 LPS/ATP IL-1B secretion, AlphaLISA, 16 h; hits give low values; activity change, % at 57.5 µM; 4.7% of 360,000 active; AID 743279; in the data active = activity change below about -50%; inconclusive = mostly about -30% to -49%
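THP-1 cells pretreated 1 hr with compounds (up to 57.5 uM final), then stimulated with LPS (250 ng/mL final) plus ATP (1.25 mM final); secreted IL-1B measured by AlphaLISA after 16 hr, decreased signal indicating inhibition.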
Of the large screens only hits and unclear results are named; the others gave an inactive call. Shown are actives, neighbours in structure and some others; about 21% of the full set was active somewhere. Unless noted, calls come from the whole dose curve; as a rule, active = well fitted inhibition curve with a large enough effect; inconclusive = small, poorly fitted or top-dose-only effect; inactive = flat fitted curve, though single readings scatter.

CCOc1ccc2ncc(S(=O)(=O)c3ccccc3)c(N3CCN(c4ccccc4)CC3)c2c1	DT40 TDP1 no CPT inconclusive, TDP1 cell CPT 15µM (no result: ClpP mod)
O=C1C(O)=C(O)C(=O)c2ccccc21	DT40 TDP1 no CPT inconclusive, TDP1 cell CPT inconclusive
CC(=O)Nc1ccc(S(=O)(=O)NC2CCCCCC2)cc1	DT40 TDP1 no CPT inconclusive, TDP1 cell CPT inconclusive (no result: ClpP mod)
Cc1cc(Cl)ccc1OCCCC(=O)N1CCN(C(=O)c2ccco2)CC1	DT40 TDP1 no CPT 21µM, TDP1 cell CPT inconclusive
COc1ccc(N2CCN(C(=O)CCCn3c(=S)[nH]c4cc5c(cc4c3=O)OCO5)CC2)cc1	none
CC1(C)Cc2ccccc2-c2nc(NCCO)n(-c3ccccc3)c(=O)c21	DT40 TDP1 no CPT 18µM, TDP1 cell CPT 18µM, ClpP mod inconclusive, D3 antag inconclusive
COc1cccc2nccc(/C=C/c3ccc(N(C)C)cc3)c12	DT40 TDP1 no CPT 13µM, TDP1 cell CPT 32µM (no result: D3 antag, DRD3 agonist, IL1B secr inh)
S=C(NCc1ccccn1)Nc1cccc(Cl)c1	DT40 TDP1 no CPT inconclusive, TDP1 cell CPT inconclusive
O=C1OCCN1C(=O)[C@H]1[C@H](c2ccc(F)cc2)C(c2ccc(F)cc2)=NN1c1ccc(Br)cc1	DT40 TDP1 no CPT inconclusive, TDP1 cell CPT inconclusive, IL1B secr inh -61
COc1ccccc1N1CCN(C(=O)c2ccccc2SCC(=O)N2CCCC2)CC1	DT40 TDP1 no CPT inconclusive
Cn1c(CN2CCCC2)nc2cc(NS(=O)(=O)c3ccc(Cl)cc3)ccc21	D3 antag -103.8
Cc1cnc(N=Nc2ccccc2)[nH]1	DT40 TDP1 no CPT inconclusive, TDP1 cell CPT inconclusive (no result: ClpP mod)
